Measurements: the supplement of paper PMC6555819

tested on: PPARg:RXRa 30nM:10nM, anti-RXR (NR concentration 30 nM, RXRa partner concentration 10 nM); experiment: PBM binding z-score (relative to random genomic background probes); higher = stronger binding; sequences stand for … in GC…GCGATTGACAGCGTAGAATGAAGG
Outline: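 Scanned fluorescence from custom Agilent 4×180K protein-binding microarrays was regression-normalized. Binding z-scores use random background probes as reference. Ligand-free nuclear receptor dimers were incubated on the arrays for 1 h and detected with antibodies against each partner (one per run).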

Sequence	PBM binding z-score
CAAACTAGCTCAAAGGTCAAAGTCGAGCCAACCA	8.32
GGAACGAGGGCAAGTCGATAGCAGAGTTTGATGG	-0.275
CAGCGTAGGTCAGGGCCAGTATAGGAGGAACGTT	-0.272
TATTGTAGATCAACAGGAGGTTAAGAAAGATCGA	0.596
CAGCCTAGGTCAGGGCCAATATAGGAGGAACGTT	0.246
CTCGAAAAGTCGTGCTCAGGTGAGTATACCAAAC	-0.421
GCGATTGGGGCAAAGCAGGTTACCATAAGGTTGG	-0.0974
TCGTGTAGATCAACAGGAGGTTAAGAAAGATCGA	1.84
CCTATTAGTTTACCATAAGGGCAACCGAAGCTCG	0.33
GCTAGTCGGTCAGTAAAAGGTCACACACCGGTCG	2.43
TCTATTAGTTGAACGGCAACCGACGAGTCCGTTT	3.63
ATCTCTAAGTAACAAGTTCAGTGAAAGAGAGGAC	0.701
GCTAGTTGGTCAGTAAAAGGTCCCACACCGGTCG	-0.539
TCATATAGGTAAACGGTGAAAGTCGGTGTGGTAA	4.43
ACTAGTTGGTCAGCTGAGGTCACATACAATTCGG	0.658
CGTCCAAGGTCATAGGAGGTCAGTGAGGACAGAT	2.52
TCATATAGGTAAATGCTAGGTGAAAGTGCGATCT	3.99
TCCAGTAGGTTAGGGGCATTCAGAATGGCGTCGA	2.86
CTCGAAAGGTCGTGCTCAGGTGAGTAGACCAAAC	0.899
CCTAGTAGGTCAGGAGGTCACACACCGGATATGA	6.14

Sequence	PBM binding z-score
CAAACTAGGTCACGAAAGTTCAAAGTCGAATGAC	6.58
TCTTGTAGATCAAGGGTTAAGAAAGCCGAAGCCT	5.41
TTACCAAGATGAGCTGAGGTCGTTGATCCAACTC	0.543
CCTTACGGGTCAAGGTTATAGCGCGGGTGGTACG	1.73
TAGTCTAGGTCATGGGCCAGTATACCACGCGAAC	3.68
ATCTCTAGGTAAAAGTTCAGTCAATCCCGAGGAT	7.47
AGTCAAAGTTCACTAGGGAACGTAAGATTCAGCT	3.52
CGTCCAAGGTCATAGAAGGTCAGTGAAGACAGAT	2.37
CCAGACAGGTGACAGGTAACTCAGTCTGGTACGC	0.0561
CTCGAAAGGTCGTGCTCACGTGAGTATACCAAAC	0.773
TTACCAAGGTGAGCAGAGGTCGTTGATCCAACTC	0.857
ATGTCTAGGTAAAGTTCAGTGAAAGATCGATAGA	2.43
CCGACTGGGGCACAAAGGTTACCATACCATCCGG	2.72
TATACAGGGTCAAAGGCCAGCGTACGAATGTCGA	5.73
CCTACTGGGCAATTCAGAGGTCATTGATCATATG	0.0551
ACTATTAGTTGACTTGGGGCAACCGATACGACGC	0.327
CCGACTTGGGCAGAAAGGTTACCATACCATCCGG	0.23
GCTAGCACGCCATTTGGGTCACTCAATGACGGGC	-0.294
TCGAGTAGGTTAGGGGCATTCAAAATGGCGTCGA	1.27
CCTCGGAGGACAGAAGGTCAGAGCCGTCCGCTTT	-0.897
